From PubChem BioAssay AID488899 (Broad Institute, 2010)
About 2,800 (0.85%) of roughly 330,000 compounds were called active.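 Rule for the calls: active = mean inhibition across replicates of 60% or more, whatever share of single replicates reaches that level; inconclusive = some that reach 60%, reason not given; inactive = mean inhibition across replicates below 60%.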 The list comes from a sample in which actives are over-represented; it also holds similar structures and randomly drawn compounds.

assay: inhibitors of MITF-dependent TRPM1 promoter reporter, primary screen, cell-based, SK-MEL-5, single point, luciferase (AID 488899); conditions: SK-MEL-5 TRPM1 promoter luciferase, 24 h; at 12.5 µM; stronger effect = higher value

SMILES | inhibition
Cn1c(=S)sc2ccc3ccccc3c21 | 0.517% (inactive)
CCN(CC(=O)Nc1ccc(OC)cc1)C(=O)CSCc1ccc(C)cc1 | -0.141% (inactive)
Cc1ccc(-c2csc(NC3OC(=O)c4ccccc43)n2)cc1 (stereo unspecified) | 31.3% (inactive)
CSc1ccccc1NC(=O)C(C)N1C(=O)c2ccccc2S1(=O)=O (stereo unspecified) | 0.029% (inactive)
CN(C)CC(O)COc1ccc(C(C)(C)c2ccc(OCC(O)CN(C)C)cc2)cc1 (stereo unspecified) | 65.7% (active)
CCOc1ccc(-n2c(O)c(/C=N/Nc3nc(C)cc(C)n3)c3ccccc3c2=O)cc1 | 67.6% (active)
COc1cc([N+](=O)[O-])ccc1NC(=O)COC(=O)CCOc1ccc(C)cc1 | 8.46% (inactive)
COc1ccc(C2=NN(c3nc4ccccc4s3)C(=O)C2)cc1 | 19.7% (inactive)
CC(C)(C)NC(=O)COc1ccc(CNc2ccc3[nH]c(=O)[nH]c3c2)cc1 | 0.891% (inactive)
COc1ccc(-c2cc(C(=O)NC(Cc3c[nH]c4ccccc34)C(=O)O)c(C)o2)cc1OC (stereo unspecified) | 9.33% (inactive)
C=CCn1cc(C(=O)NCc2ccc(Cl)cc2)c(=O)c2cc(S(=O)(=O)N(CC)CC)ccc21 | -5.87% (inactive)
CC(=O)c1ccc(S(=O)(=O)N2CCN(c3nc4c(C)c(C)ccc4cc3C#N)CC2)cc1 | 3.2% (inactive)
CCOC(=O)N1CCN(C(=O)C2CCCN(c3ncnc4c3sc3cccc(F)c34)C2)CC1 (stereo unspecified) | 28.8% (inactive)
COc1ccc(Cc2nnc(N/N=C/c3ccccc3O)[nH]c2=O)cc1OC | 64% (active)
CCC1=C(OC(=O)N(CC)CC)N2C(=O)OC(=NCCc3c[nH]c4ccccc34)[C@]2(C)[C@H]2C1=CC[C@H]1C(=O)N(CC)C(=O)[C@H]12 | 1.76% (inactive)
Cc1cccc(C=CC(=O)c2ccc(Cl)cc2)c1 | -37.5% (inactive)
O=C(O)CN1c2cccc3cccc(c23)S1(=O)=O | 13.3% (inactive)
O=c1[nH]c(=S)[nH]c(O)c1/C=C1\C=Nc2ccccc21 | 65.4% (active)
O=C1C(Cl)=C(Oc2ccccc2)C(=O)c2ccccc21 | 89.7% (active)
CC(=O)Nc1ccc(S(=O)(=O)NC2Cc3ccccc3C2)cc1 | 4.61% (inactive)
CCOc1ccc(NC(=O)CCC(=O)N/N=C/c2ccc([N+](=O)[O-])s2)cc1 | 62.8% (active)

SMILES | inhibition
O=[N+]([O-])c1ccc(N=NNc2ccc([N+](=O)[O-])cc2)cc1 | -19.3% (inactive)
COc1ccc(C(=O)OCC(=O)c2cc(C)n(CC3CCCO3)c2C)cc1[N+](=O)[O-] (stereo unspecified) | -13.5% (inactive)
CC(=O)Nc1ccc(NC(=O)C(C)OC(=O)c2ccccc2C(=O)c2ccc(Cl)c([N+](=O)[O-])c2)cc1 (stereo unspecified) | 75.9% (active)
Cc1oc2c(C)c3oc(=O)c(CC(=O)N[C@@H](CC(C)C)C(=O)N[C@@H](Cc4ccccc4)C(=O)O)c(C)c3cc2c1C | 9.54% (inactive)
CCC1CCCCN1C(=S)Nc1ccc(SC(F)F)cc1 (stereo unspecified) | -3.13% (inactive)
CC(Oc1ccc(-c2ccccc2)c(F)c1)c1ccn(S(=O)(=O)c2cccc3ccccc23)n1 (stereo unspecified) | -2.2% (inactive)
COc1cc(NC(=O)c2[nH]cnc2C(N)=O)cc(C(=O)Nc2cccc(C(F)(F)F)c2)c1 | 89.9% (active)
CN(CC(=O)Nc1ccc(F)c(F)c1F)C(=O)Cn1cnc2c1c(=O)n(C)c(=O)n2C | -2.69% (inactive)
Cn1c(=O)c2c(n(Cc3ccccc3)c1=O)NC(=O)C2CC(=O)N1CCc2ccccc2C1 (stereo unspecified) | -5.67% (inactive)
COc1cc(C)cc(CN2CCC(Cc3ccccc3)CC2)c1O | 2.68% (inactive)
CC1=C(C(=O)OCc2ccccc2)C(c2ccc(C(F)(F)F)cc2)NC(=O)N1CCCCCC(=O)O (stereo unspecified) | -6.33% (inactive)
O=C(N/N=C/c1ccccn1)C12CC3CC(CC(C3)C1)C2 | 0.297% (inactive)
Cc1ccc2nc(-c3ccc(Br)cc3)cn2c1 | 50.5% (inactive)
Cc1cccc(/C(N)=N/OC(=O)c2ccccc2Cl)c1 | -7.17% (inactive)
CCOC(=O)N1CCN(c2c(NCCCN3CCCC(C)C3)c(=O)c2=O)CC1 (stereo unspecified) | -5.22% (inactive)
O=C(CN1CCN(S(=O)(=O)c2ccc(Br)cc2)CC1)Nc1ccccc1C(=O)c1ccccc1 | -0.0235% (inactive)
Nc1nonc1-n1nnc(C(=O)N/N=C/c2cc(Br)ccc2O)c1CSC1=NCCS1 | 17.4% (inactive)
Nc1ncnc2c1cnn2C1CC(O)C(CO)O1 (stereo unspecified) | -4.63% (inactive)
CSc1ncc(Sc2ccccc2)c(C(=O)O)n1 | 5.79% (inactive)
COc1cc2ccccc2cc1C(=O)N(CCN(C)C)c1nc2c(F)cccc2s1 | 2.41% (inactive)
Oc1c(CN2CCCC2)cc(COCc2ccccc2)c2cccnc12 | 73.5% (active)

SMILES | inhibition
O=C(CCl)Nc1cccc(CP(=O)(c2ccccc2)c2ccccc2)c1 | 5.96% (inactive)
CCN(C(=O)COC(=O)Cc1c(F)cccc1Cl)c1c(N)n(Cc2ccccc2)c(=O)[nH]c1=O | -2.14% (inactive)
CN(CC(=O)O)C(=O)c1ccccc1 | -4.07% (inactive)
O=C1NCC(c2ccccc2)(c2ccccc2)C(=O)N1 | -7.87% (inactive)
CCOC(=O)c1c(NC(=O)CN2C(=O)NC3(CCC(C)CC3)C2=O)sc(C)c1CC (stereo unspecified) | 0.199% (inactive)
O=C(CCNC(=O)c1ccc([N+](=O)[O-])cc1)NC1CCCCC1 | 8.98% (inactive)
CN(C(=O)c1cc2c(=O)n3ccccc3nc2s1)C1CCCCC1 | -36.7% (inactive)
COc1ccc(CS(=O)/C(Cl)=C(/Cl)C(=O)Nc2ccc(OC)nc2)cc1 (stereo unspecified) | 99.4% (active)
COc1ccc(C(=O)NC(Cc2ccc(OC(=O)c3ccc(OC)cc3)cc2)C(=O)O)cc1 (stereo unspecified) | 3.82% (inactive)
Cc1ccc(CS(=O)(=O)c2ncc(Cl)c(C(=O)Nc3nnc(C)s3)n2)cc1 | 85.4% (active)
COc1cc(OC)cc(-c2c(-c3cccs3)c3cc(-c4ccc(OC)cc4F)ccc3n2C)c1 | 13.6% (inactive)
Clc1ccc2nc(-c3ccccc3)nc(C(Cl)Cl)c2c1 | 90.9% (active)
CCCCN1CC(COCc2ccccc2)OCCS1(=O)=O (stereo unspecified) | 6.74% (inactive)
CCCc1nc2c(c(=O)c3ccccc3n2C)c(=O)n1C1CCCCCC1 | 73.5% (active)
Cc1ccc(-c2cn3cc(C)ccc3n2)cc1 | 93.3% (active)
COc1cc(O)c2c(=O)c3c(O)c(O)ccc3oc2c1OC | -1.36% (inactive)
CCOCCCn1c(NN)nc2ccccc2c1=O | 10.3% (inactive)
CCOc1ccc(NC(=O)CCC(=O)NNC(=O)NC2CCCCC2)cc1 | -2.59% (inactive)
N#Cc1ccc(Oc2ccc(C(F)(F)F)cc2NC(=O)c2ccc(F)cc2)cc1 | -2.39% (inactive)
